According to PubChem BioAssay:
Active and inactive are the calls of the source.

Assays:
[1] = tested on: PRMT1 (protein arginine N-methyltransferase 1); assay: small molecules binding arginine methyltransferase PRMT1 – biochemical, small-molecule microarray, 635 nm fluorescence, primary screen (AID 1088); conditions: higher = more signal;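 further: binding of Prmt1 protein to compounds spotted on small-molecule microarray slides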
[2] = growth effects on S. cerevisiae YJM789 – YJM789 clinical isolate, OD600, 24 h, basal, primary screen (AID 1089); conditions: higher = more signal, called active from +8 up or from −8 down;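 further: growth of clinical yeast isolate S. cerevisiae YJM 789 seeded 1000 cells per well; test concentration not given here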
[3] = S. pombe growth modifiers, basal conditions – strain 972, OD600, 24 h, no modulator, primary screen (AID 1090);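 further: basal condition with compound alone and no growth modifier present; test concentration not given here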; conditions: S. pombe 972 growth, higher = more signal, called active from +8 up or from −8 down
[4] = budding yeast growth modifiers under rapamycin – strain BY4716, OD600, 96 h, primary screen (AID 1091); further: test concentration not given here; conditions: S. cerevisiae BY4716 + rapamycin, higher = more signal, called active from +8 up or from −8 down
[5] = biological target: Torsin-1A-interacting protein 2 (Homo sapiens) (UniProt Q8NFQ8); assay: small molecules binding lysate-expressed LULL1 – cell lysate, human LULL1 lysate, 635/667 nm fluorescence, primary screen (AID 1092); conditions: small-molecule microarray, hLULL1 lysate binding, 635 nm fluorescence; higher = more signal;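 further: probe is lysate of COS7 cells overexpressing human LULL1; score merges per-feature 667 nm fluorescence with signal-to-noise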
Sequence of Torsin-1A-interacting protein 2 (Homo sapiens) (Q8NFQ8 whole entry, looked up): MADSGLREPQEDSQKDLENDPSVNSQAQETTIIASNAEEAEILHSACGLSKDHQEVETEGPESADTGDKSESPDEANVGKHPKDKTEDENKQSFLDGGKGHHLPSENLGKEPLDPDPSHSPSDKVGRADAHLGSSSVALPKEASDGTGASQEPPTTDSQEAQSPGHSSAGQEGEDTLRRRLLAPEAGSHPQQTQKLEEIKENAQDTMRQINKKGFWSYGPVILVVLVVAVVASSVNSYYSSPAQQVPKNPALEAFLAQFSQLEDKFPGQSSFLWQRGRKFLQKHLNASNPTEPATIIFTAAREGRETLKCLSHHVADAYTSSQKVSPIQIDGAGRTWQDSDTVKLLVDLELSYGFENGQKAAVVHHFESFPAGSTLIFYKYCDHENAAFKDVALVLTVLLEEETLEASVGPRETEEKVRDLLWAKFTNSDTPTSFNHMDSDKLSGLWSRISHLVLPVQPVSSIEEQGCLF

[6] = optical density change of DRC41 E. coli – strain DRC41, OD650, 24 h, E. coli filamentation project, primary screen (AID 1093);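 further: MC1000 strain lacking acrAB efflux and sulA so SOS filamentation is blocked; test concentration not given here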; conditions: E. coli DRC41 growth, higher = more signal, called active from +8 up or from −8 down
[7] = probe aLefty2 binding to arrayed compounds – biochemical, biotinylated probe, 635/667 nm fluorescence, primary screen (AID 1094); conditions: small-molecule microarray, higher = more signal;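 further: score merges spot fluorescence near 667 nm with spot signal-to-noise ratio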
[8] = tested on: Noggin (protein binding on small-molecule microarray); assay: small molecules binding Noggin protein – biochemical, 635/667 nm fluorescence, primary screen (AID 1095); conditions: 635 nm fluorescence, higher = more signal;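 further: score merges 667 nm feature fluorescence with signal to noise over triplicate slides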
[9] = biological target: Neurogenic locus notch homolog protein 3 (Homo sapiens) (UniProt Q9UM47); assay: small molecules binding NOTCH3 protein – biochemical, 635/667 nm fluorescence, primary screen (AID 1096); conditions: small-molecule microarray, 635 nm fluorescence, higher = more signal
Sequence of Neurogenic locus notch homolog protein 3 (Homo sapiens) (Q9UM47 whole entry, looked up): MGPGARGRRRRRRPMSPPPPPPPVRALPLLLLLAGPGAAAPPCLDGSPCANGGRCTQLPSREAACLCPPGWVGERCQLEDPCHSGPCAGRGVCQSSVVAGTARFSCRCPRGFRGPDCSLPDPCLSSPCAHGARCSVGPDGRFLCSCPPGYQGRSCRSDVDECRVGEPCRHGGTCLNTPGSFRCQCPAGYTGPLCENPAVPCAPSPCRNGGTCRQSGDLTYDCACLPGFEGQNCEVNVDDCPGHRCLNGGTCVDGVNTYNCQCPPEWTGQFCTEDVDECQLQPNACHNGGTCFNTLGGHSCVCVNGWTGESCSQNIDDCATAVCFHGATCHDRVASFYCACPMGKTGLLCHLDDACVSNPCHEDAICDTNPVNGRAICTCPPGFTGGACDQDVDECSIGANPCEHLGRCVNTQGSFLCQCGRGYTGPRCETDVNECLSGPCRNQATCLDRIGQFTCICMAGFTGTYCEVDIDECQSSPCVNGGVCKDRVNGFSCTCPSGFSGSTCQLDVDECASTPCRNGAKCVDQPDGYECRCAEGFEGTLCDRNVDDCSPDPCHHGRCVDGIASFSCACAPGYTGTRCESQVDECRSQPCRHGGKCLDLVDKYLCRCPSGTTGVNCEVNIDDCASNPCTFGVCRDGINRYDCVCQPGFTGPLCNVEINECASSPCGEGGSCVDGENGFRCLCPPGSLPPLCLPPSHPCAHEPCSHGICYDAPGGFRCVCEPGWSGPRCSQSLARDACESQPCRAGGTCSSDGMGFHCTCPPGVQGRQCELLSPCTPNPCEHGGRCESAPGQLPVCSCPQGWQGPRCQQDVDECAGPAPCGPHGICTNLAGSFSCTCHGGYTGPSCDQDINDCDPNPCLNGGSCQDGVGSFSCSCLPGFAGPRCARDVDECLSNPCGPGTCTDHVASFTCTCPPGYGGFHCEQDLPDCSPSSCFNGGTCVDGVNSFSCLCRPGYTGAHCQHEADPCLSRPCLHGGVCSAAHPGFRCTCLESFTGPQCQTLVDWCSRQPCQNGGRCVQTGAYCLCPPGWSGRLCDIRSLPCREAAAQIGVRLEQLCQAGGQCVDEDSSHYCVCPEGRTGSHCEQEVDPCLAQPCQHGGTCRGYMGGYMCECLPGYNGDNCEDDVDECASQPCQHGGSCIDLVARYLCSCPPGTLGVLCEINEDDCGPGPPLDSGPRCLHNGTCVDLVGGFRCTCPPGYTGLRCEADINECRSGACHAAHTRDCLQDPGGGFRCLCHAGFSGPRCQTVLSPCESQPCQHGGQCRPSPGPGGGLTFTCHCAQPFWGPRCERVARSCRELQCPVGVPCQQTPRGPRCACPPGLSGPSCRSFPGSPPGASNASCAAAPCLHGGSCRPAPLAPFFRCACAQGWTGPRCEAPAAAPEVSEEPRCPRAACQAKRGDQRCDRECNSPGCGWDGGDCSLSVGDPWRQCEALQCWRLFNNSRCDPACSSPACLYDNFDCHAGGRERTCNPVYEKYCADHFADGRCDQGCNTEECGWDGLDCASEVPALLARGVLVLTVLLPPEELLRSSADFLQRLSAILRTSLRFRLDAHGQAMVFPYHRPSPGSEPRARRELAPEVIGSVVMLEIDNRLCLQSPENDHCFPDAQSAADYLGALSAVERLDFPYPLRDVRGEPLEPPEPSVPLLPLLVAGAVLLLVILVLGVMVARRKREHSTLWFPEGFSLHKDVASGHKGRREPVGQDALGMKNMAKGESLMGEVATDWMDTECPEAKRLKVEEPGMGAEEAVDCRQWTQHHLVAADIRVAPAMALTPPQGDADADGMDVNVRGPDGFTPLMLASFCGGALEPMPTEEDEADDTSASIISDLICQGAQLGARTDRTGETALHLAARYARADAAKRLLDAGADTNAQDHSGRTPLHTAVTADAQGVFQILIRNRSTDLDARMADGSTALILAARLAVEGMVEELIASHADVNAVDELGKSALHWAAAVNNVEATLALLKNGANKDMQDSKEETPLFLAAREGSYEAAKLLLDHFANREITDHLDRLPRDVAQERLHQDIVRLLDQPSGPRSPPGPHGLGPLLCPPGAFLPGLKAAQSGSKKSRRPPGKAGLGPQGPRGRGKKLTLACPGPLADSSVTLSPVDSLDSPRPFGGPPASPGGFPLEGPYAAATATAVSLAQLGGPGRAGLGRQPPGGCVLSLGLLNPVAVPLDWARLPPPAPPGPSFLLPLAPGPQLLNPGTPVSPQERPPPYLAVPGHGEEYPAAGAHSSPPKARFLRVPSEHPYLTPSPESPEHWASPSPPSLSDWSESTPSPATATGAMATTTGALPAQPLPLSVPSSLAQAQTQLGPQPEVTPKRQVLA

[10] = probe aEGFR binding to arrayed compounds – biochemical, biotinylated probe, 635/667 nm fluorescence, primary screen (AID 1097); conditions: small-molecule microarray, higher = more signal;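 further: probe is a biotinylated anti-EGFR antibody binding compounds printed on slides; score combines fluorescence near 667 nm and signal to noise of each spot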
[11] = tested on: Plasmodium falciparum Sir2 (PF13_0152, Sir2A); assay: Plasmodium falciparum Sir2A binding compounds – biochemical, small-molecule microarray, 635 nm fluorescence, primary screen (AID 1098); conditions: fluorescence 635 nm, higher = more signal;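 further: score merges spot fluorescence intensity with its signal-to-noise ratio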
[12] = probe aDKK1 binding to arrayed compounds – biochemical, biotinylated probe, 635/667 nm fluorescence, primary screen (AID 1099); conditions: small-molecule microarray, higher = more signal;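 further: score merges 667nm spot fluorescence with signal to noise across triplicate slides; reference of the scale not given here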
[13] = probe aCHRDL2 binding to arrayed compounds – biochemical, biotinylated probe, 635/667 nm fluorescence, primary screen (AID 1100); conditions: small-molecule microarray, higher = more signal
[14] = change in splice reporter luminescence, either direction, cell-based, HEK293, spliceosome inhibition project, primary screen (AID 1101); conditions: HEK293 splicing luciferase reporter, 24 h, higher = more signal, called active from +8 up or from −8 down;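 further: HEK293 cells carrying a splicing-competent luciferase reporter gene; test concentration not given here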
[15] = biological target: Fibroblast growth factor 10 (Homo sapiens) (UniProt O15520); assay: compounds binding fibroblast growth factor 10 – biochemical, small-molecule microarray, 635 nm fluorescence, primary screen (AID 1102); conditions: FGF10 binding, fluorescence 635 nm, higher = more signal
Sequence of Fibroblast growth factor 10 (Homo sapiens) (O15520 whole entry, looked up): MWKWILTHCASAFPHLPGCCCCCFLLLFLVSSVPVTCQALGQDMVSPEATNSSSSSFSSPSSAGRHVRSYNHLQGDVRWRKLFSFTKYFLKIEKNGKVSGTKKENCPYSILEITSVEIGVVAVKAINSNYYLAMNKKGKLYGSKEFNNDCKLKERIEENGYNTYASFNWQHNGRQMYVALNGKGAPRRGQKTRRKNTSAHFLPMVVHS

[16] = tested on: glycogen synthase kinase-3 (GSK3A per assay name; protocol says GSK3B); assay: compounds binding glycogen synthase kinase-3 – biochemical, small-molecule microarray, 635 nm fluorescence, GSK3A, primary screen (AID 1103); conditions: fluorescence 635 nm, higher = more signal; further: the record names both GSK3A and GSK3B
[17] = biological target: Epidermal growth factor receptor (Homo sapiens) (UniProt P00533); assay: compounds binding epidermal growth factor receptor – biochemical, small-molecule microarray, 635 nm fluorescence, primary screen (AID 1104); conditions: EGFR binding, higher = more signal;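 further: score merges 667 nm emission intensity with spot signal to noise over triplicate slides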
Sequence of Epidermal growth factor receptor (Homo sapiens) (P00533 whole entry, looked up): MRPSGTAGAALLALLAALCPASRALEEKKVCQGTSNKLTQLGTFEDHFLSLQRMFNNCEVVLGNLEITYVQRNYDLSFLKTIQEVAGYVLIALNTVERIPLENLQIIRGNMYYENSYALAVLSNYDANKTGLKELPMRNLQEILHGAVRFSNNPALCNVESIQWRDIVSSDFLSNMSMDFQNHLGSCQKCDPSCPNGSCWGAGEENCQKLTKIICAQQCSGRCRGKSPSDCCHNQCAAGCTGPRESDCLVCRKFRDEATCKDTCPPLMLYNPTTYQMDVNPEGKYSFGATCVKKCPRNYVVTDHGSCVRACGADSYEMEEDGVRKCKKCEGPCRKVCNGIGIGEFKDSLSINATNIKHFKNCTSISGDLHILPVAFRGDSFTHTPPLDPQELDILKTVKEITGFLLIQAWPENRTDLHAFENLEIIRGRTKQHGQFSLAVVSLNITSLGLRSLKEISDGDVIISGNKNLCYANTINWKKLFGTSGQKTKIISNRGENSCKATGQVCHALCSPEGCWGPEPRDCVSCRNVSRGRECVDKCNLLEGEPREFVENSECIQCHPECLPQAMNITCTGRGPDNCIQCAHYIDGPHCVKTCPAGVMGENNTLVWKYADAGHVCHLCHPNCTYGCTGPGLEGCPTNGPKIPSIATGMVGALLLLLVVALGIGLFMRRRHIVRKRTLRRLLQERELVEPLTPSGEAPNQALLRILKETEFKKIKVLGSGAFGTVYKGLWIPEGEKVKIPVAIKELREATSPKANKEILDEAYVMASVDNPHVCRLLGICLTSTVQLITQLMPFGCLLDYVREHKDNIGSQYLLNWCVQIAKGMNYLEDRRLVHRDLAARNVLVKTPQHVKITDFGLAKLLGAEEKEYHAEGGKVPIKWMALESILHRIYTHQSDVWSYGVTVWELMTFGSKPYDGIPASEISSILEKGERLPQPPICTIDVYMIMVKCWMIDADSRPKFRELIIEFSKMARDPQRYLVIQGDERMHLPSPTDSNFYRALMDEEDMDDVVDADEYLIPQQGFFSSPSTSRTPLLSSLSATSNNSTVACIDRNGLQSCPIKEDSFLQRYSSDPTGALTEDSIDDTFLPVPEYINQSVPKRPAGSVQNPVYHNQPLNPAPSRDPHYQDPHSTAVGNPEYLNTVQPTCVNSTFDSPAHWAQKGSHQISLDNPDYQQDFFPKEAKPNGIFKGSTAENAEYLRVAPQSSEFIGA

[18] = biological target: Follistatin-related protein 3 (Homo sapiens) (UniProt O95633); assay: compounds binding follistatin-related protein 3 – biochemical, small-molecule microarray, 635 nm fluorescence, primary screen (AID 1105); conditions: FSTL3 binding, higher = more signal;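 further: score merges emission near 667 nm and signal to noise per printed spot across three slides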
Sequence of Follistatin-related protein 3 (Homo sapiens) (O95633 whole entry, looked up): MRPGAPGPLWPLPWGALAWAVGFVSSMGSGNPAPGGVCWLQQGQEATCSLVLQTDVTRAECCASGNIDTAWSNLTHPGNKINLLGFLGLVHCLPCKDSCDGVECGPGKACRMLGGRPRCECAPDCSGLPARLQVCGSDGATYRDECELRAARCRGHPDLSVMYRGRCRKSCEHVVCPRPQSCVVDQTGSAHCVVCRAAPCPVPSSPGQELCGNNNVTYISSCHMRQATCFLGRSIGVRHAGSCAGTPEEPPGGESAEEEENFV

[19] = biological target: Dickkopf-related protein 1 (Homo sapiens) (UniProt O94907); assay: small molecules binding DKK1 protein – biochemical, small-molecule microarray, 635 nm fluorescence scan, primary screen (AID 1106); conditions: higher = more signal;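 further: score merges emission near 667 nm with signal to noise over three replicate slides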
Sequence of Dickkopf-related protein 1 (Homo sapiens) (O94907 whole entry, looked up): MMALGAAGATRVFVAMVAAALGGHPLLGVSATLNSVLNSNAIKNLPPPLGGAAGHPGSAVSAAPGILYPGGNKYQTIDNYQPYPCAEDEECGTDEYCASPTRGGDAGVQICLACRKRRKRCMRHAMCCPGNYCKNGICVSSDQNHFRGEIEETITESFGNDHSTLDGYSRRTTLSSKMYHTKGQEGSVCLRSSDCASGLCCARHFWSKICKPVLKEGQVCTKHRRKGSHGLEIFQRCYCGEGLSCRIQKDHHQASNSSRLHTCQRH

[20] = tested on: Inhibin beta A chain (activin A); assay: small molecules binding activin A – biochemical, small-molecule microarray, 635 nm fluorescence scan, primary screen (AID 1107); conditions: INHBA, higher = more signal;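 further: mouse activin A protein probed at 4.33 µg/mL on printed slides; score merges bound-protein fluorescence near 667 nm with spot signal-to-noise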

Row | Compound | composite z-score [1] | z-score [2] | z-score [3] | z-score [4] | composite z-score [5] | z-score [6] | composite z-score [7] | composite z-score [8] | composite z-score [9] | composite z-score [10] | composite z-score [11] | composite z-score [12] | composite z-score [13] | z-score [14] | composite z-score [15] | composite z-score [16] | composite z-score [17] | composite z-score [18] | composite z-score [19] | composite z-score [20]
1 | C=C(C(=O)CC[C@@H](OC(C)=O)c1cccc(OCCO)c1)C(C)C | 0.745 | 1.55 (inactive) | -0.464 (inactive) | 0.339 (inactive) | 1.62 | 0.351 (inactive) | -0.186 | -0.0056 | 0.507 | -0.207 | 1.24 | -0.136 | 0.114 | 2.37 (inactive) | 0.0186 | -0.664 | -0.649 | -0.0718 | -0.375 | 1.35
2 | CCCCC=C[C@@H](NC(=O)c1ccc(C(F)(F)F)cc1)c1ccccc1 | -0.461 | -0.27 (inactive) | -8.36 (active) | -1.79 (inactive) | 0.748 | -1.07 (inactive) | -0.0285 | -0.905 | -0.76 | -0.566 | -0.101 | 0.256 | 0.905 | -4.33 (inactive) | -1.13 | -1.03 | -1.28 | -1.01 | -1.37 | 1.37
3 | CO[C@H]1O[C@H](CO)[C@@H](OC(=O)Nc2ccc3c(c2)OCO3)[C@@H]2OC(=O)[C@@H](Cc3ccccc3)C/C=C/C[C@H](Cc3ccccc3)C(=O)O[C@@H]12 | 1.48 | 1.17 (inactive) | 0.78 (inactive) | 2.27 (inactive) | 1.29 | 0.156 (inactive) | -0.0562 | 0.566 | 0.887 | 0.0528 | 0.915 | 0.0902 | 0.259 | 0.216 (inactive) | 1.39 | 0.708 | 0.342 | 0.817 | 0.401 | 0.996
4 | COc1ccc(NN2C(C(O)c3cc(C(F)(F)F)cc(C(F)(F)F)c3)C=CC3C(=O)N(C4CCCCC4)C(=O)C32)cc1 (stereo not given) | 1.28 | -0.0995 (inactive) | 0.495 (inactive) | 0.518 (inactive) | 2.59 | -0.804 (inactive) | 0.849 | 0.535 | 1.06 | 0.705 | 1.12 | 1.28 | 0.751 | -1.08 (inactive) | 0.37 | 0.977 | 0.0981 | 0.384 | -0.292 | 0.639
5 | CCC[C@@H]1[C@@H](Sc2ccccc2)[C@@H](C(=O)O)[C@H](c2ccc(C)cc2)N1S(=O)(=O)c1ccc(C)cc1 | 1.56 | -0.994 (inactive) | 0.674 (inactive) | -0.698 (inactive) | 3.45 | -0.131 (inactive) | 0.114 | 1.05 | 1.04 | 0.129 | 1.05 | 0.505 | 0.284 | -0.114 (inactive) | 1.25 | 1.36 | 0.163 | 1.34 | 0.188 | 0.267
6 | CCC[C@@H]1C=C(C(=O)OCC)[C@H](c2ccccc2)N1S(=O)(=O)c1ccc(C)cc1 | 1.57 | 0.73 (inactive) | 1.67 (inactive) | 1.7 (inactive) | 0.352 | -0.209 (inactive) | 0.326 | 0.0974 | 1.08 | 0.21 | 0.58 | 0.852 | 1.02 | -0.141 (inactive) | 0.977 | 1.32 | 0.623 | 1.25 | 0.117 | 0.789
7 | CC(C)C[C@@H]1NC(=O)[C@@H]2C[C@H](C(=O)O)[C@H](c3ccc(O)cc3)N2C1=O | 1.54 | -1.45 (inactive) | -1.34 (inactive) | -0.42 (inactive) | 1.77 | 2.31 (inactive) | -0.0433 | 1.02 | 1.09 | 0.0226 | 1.44 | 0.361 | 0.383 | -0.687 (inactive) | 0.914 | 1.31 | 0.801 | 1.25 | 0.976 | -0.0021
8 | CC(C)C(=C=CC[C@@H](O)c1cccc(OCCO)c1)CCO | -0.102 | 0.493 (inactive) | -0.0344 (inactive) | -0.0595 (inactive) | 1.07 | 0.739 (inactive) | -0.0003 | 0.305 | 0.454 | 0.0241 | 0.725 | 0.0614 | 0.111 | -0.87 (inactive) | 1.51 | -0.615 | -0.554 | 0.457 | 0.137 | 0.677
9 | C=C(/C(=C/C[C@H](OC(=O)c1ccncc1)c1ccccc1OCCO)c1cc(C(=O)OC)ccc1OC)C(C)C | 1.43 | 0.363 (inactive) | 0.115 (inactive) | 2.11 (inactive) | 2.74 | 0.329 (inactive) | -0.159 | 0.691 | 1.13 | -0.112 | 0.748 | -0.0168 | 0.253 | -0.361 (inactive) | 1.54 | 0.33 | -0.105 | 1.1 | 0.599 | 1.25
10 | C=CCC(OC(C)=O)[C@@H]1[C@@H](N(Cc2cc3ccccc3o2)C(=O)Cc2ccc(OC)cc2)c2cc(OCCCO)ccc2N1C(=O)Cc1ccc2ccccc2c1 (stereo not given in full) | -0.328 | 0.225 (inactive) | 0.232 (inactive) | 0.738 (inactive) | 0.783 | -0.0576 (inactive) | -0.115 | -0.507 | -1.01 | -0.145 | -0.542 | -0.217 | 0.689 | -0.475 (inactive) | -0.448 | -1.52 | -0.227 | -0.471 | -0.62 | 0.806
